Bioassay records as filed in PubChem BioAssay.
CYP2C19 activ: human CYP2C19 activators, primary screen, biochemical, luminescence. Cytochrome P450 2C19 (Homo sapiens), P33261. recombinant CYP2C19, luciferin-H EGE luminescence; stronger effect = higher value; 0 = fully inhibited enzyme, 1 = untreated enzyme. activation factor at 5 µM. 96,000 tested, under 10 active;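 active = activation factor of at least 2 at 5 µM in the primary screen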;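 note: 0 = wells with 2.5 mM tranylcypromine and 1 = vehicle-only wells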
CYP2C9 inh: blockers of cytochrome P450 2C9 activity – biochemical, luminescence, ADME assay, primary screen; P11712; CYP2C9 Supersomes, luciferin-H conversion; inhibition, % at 5 µM; 96,000 tested, 20% active; AID 777, 2007;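 active = blocking of liver enzyme CYP2C9 beyond about 50% at 5 µM, limit read from the data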
Target sequence (P11712 whole entry, looked up): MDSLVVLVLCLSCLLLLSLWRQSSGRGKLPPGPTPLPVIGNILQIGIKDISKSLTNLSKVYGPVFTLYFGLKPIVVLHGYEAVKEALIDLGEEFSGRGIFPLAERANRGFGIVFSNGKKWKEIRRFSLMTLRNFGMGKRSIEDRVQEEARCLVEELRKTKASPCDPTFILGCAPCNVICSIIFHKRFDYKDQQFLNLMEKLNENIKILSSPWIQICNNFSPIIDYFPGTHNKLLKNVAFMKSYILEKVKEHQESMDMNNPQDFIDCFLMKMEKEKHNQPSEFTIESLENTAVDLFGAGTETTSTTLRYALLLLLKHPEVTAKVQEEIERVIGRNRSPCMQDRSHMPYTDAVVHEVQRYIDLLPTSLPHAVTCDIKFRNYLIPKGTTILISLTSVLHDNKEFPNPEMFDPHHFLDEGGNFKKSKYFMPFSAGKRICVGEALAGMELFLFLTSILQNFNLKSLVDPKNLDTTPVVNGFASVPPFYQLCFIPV
CYP2C9 act: human CYP2C9 activators, primary screen, biochemical, luminescence; Cytochrome P450 2C9 (Homo sapiens), P11712; recombinant CYP2C9, luciferin-H conversion; stronger effect = higher value; factor 1 = untreated enzyme, 0 = blocked; activation factor at 5 µM; 96,000 tested, 1.4% active; AID 1024, 2008;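 active = activation factor of 2 or more for CYP2C9 at a 5 µM dose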;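 note: 0 = sulfaphenazole-blocked wells and 1 = vehicle-only wells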
CYP2C19 inhib: blockers of cytochrome P450 2C19 activity – biochemical, luminescence, ADME assay, primary screen; P33261; 96,000 tested, 21% active; CYP2C19 Supersomes, luciferin-H EGE luminescence, 30 min; inhibition, % at 5 µM;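 active = CYP2C19 inhibition above a set limit at 5 µM in the primary screen, cut at about 50% in these data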;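 note: plate controls were negative control wells for no effect and 2.5 mM tranylcypromine positive control for full effect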
Measles CPE: compounds protecting cells from measles virus cytopathic effect, primary screen, measles RdRp inhibitor project, single point, MLSMR library, absorbance. protection (pct of control), % at 4 µM. 140,000 tested, 1.5% active. Measles virus-infected cells, CPE protection; in the data active = protection mostly above about 24%, no sharp cut-off; inactive = mostly below about 26%
Starred values were filed as active, the others as inactive. A selection: hits, their analogues and other compounds. The true share with any hit is near 22%.

`CCOC(=O)C1=C(C)NC(SCC(N)=O)=C(C#N)C1c1ccncc1` (configuration not stated) gave CYP2C19 activ 0.2, CYP2C9 inh 75*, CYP2C9 act 0.2, CYP2C19 inhib 82* and Measles CPE 9.
For CCc1ccccc1NC(=O)CN(C)C(=O)CSc1nnc(Nc2cccc(C)c2)s1 the results were Measles CPE 6.
For Clc1ccc(OCCn2cnc3ccccc32)cc1 the results were CYP2C19 activ 0.2, CYP2C9 inh 77*, CYP2C9 act 0.2, CYP2C19 inhib 84* and Measles CPE 31.
For Cc1cccc(C(=O)N2CCN(c3ccc(C(F)(F)F)cn3)CC2)c1C the results were CYP2C19 activ 0.3, CYP2C9 inh 39, CYP2C9 act 0.6, CYP2C19 inhib 74* and Measles CPE 7.
Screening Cc1cc(-c2cccs2)n[nH]1 returned CYP2C19 activ 1, CYP2C9 inh -14, CYP2C9 act 1.1, CYP2C19 inhib 2 and Measles CPE 37*.
For Cc1nn(-c2ccccc2)c(N2CCCCC2)c1/C=N/O the results were CYP2C19 activ 1, CYP2C9 inh 0, CYP2C9 act 1, CYP2C19 inhib 4 and Measles CPE 54*.
CS(=O)(=O)N1CCCC(C(=O)NCCCN2CCN(Cc3ccccc3)CC2)C1 (configuration not stated) was read as CYP2C19 activ 1, CYP2C9 inh 59*, CYP2C9 act 0.4, CYP2C19 inhib 3 and Measles CPE 14.
For O=C(c1ccc2c(=O)n3c(nc2c1)CCCCC3)N1CCN(C(c2ccccc2)c2ccccc2)CC1 the results were CYP2C19 activ 0.5, CYP2C9 inh 62*, CYP2C9 act 0.4, CYP2C19 inhib 53* and Measles CPE 42*.
`O=C1CCC(C(=O)OCc2c(Cl)cccc2Cl)N1` (configuration not stated) gave CYP2C19 activ 1.1, CYP2C9 inh -16, CYP2C9 act 1.2, CYP2C19 inhib -9 and Measles CPE 2.
CC1=C(C(=O)OCC2CCCO2)C(c2ccc(C)o2)C2=C(CC(c3ccc(N(C)C)cc3)CC2=O)N1 (configuration not stated) was read as CYP2C19 activ 0.4, CYP2C9 inh 54*, CYP2C9 act 0.5, CYP2C19 inhib 56* and Measles CPE 4.
For COc1cc(NS(=O)(=O)c2ccc(N/C=C(\C#N)c3nc4cc(Cl)ccc4o3)cc2)nc(OC)n1 the results were CYP2C19 activ 1.1, CYP2C9 inh 63*, CYP2C9 act 0.4, CYP2C19 inhib -6 and Measles CPE 5.
`Cc1nn(Cc2ccc([N+](=O)[O-])cc2)c(=O)n1-c1ccc(F)cc1` gave CYP2C19 activ 0.5, CYP2C9 inh 86*, CYP2C9 act 0.1, CYP2C19 inhib 46 and Measles CPE 4.
CC12COC3(C(=O)Nc4ccc(Cl)cc4)CC1CCC32C (configuration not stated) was read as Measles CPE 15.
COc1ccc(Cl)cc1S(=O)(=O)n1ccnc1C(C)C was read as CYP2C19 activ 0.3, CYP2C9 inh 21, CYP2C9 act 0.8, CYP2C19 inhib 74* and Measles CPE 6.
Screening CN(C)S(=O)(=O)c1cccc(C(=O)Nc2cc(Cl)ccc2O)c1 returned CYP2C19 activ 0.5, CYP2C9 inh 67*, CYP2C9 act 0.3, CYP2C19 inhib 49 and Measles CPE 3.
`Cc1nnc(C)n1/N=C/c1ccc(O)cc1` gave CYP2C19 activ 1, CYP2C9 inh 10, CYP2C9 act 0.9, CYP2C19 inhib -2 and Measles CPE 2.
`COc1ccc(-n2c(COc3cccc4ccccc34)nnc2SCC#N)cc1` gave Measles CPE 32.
For Cc1ccc(NC(=S)c2ccccc2)cc1 the results were Measles CPE 12.
Screening O=C(CSc1cn(CCNC(=O)c2cccs2)c2ccccc12)NCC1CCCO1 (configuration not stated) returned CYP2C19 activ 0.7, CYP2C9 inh 81*, CYP2C9 act 0.2, CYP2C19 inhib 34 and Measles CPE 16.
For Cc1nc2cc(Cl)ccc2n1CCO the results were CYP2C19 activ 1.2, CYP2C9 inh -16, CYP2C9 act 1.2, CYP2C19 inhib -17 and Measles CPE 5.
Brc1ccc(-n2c(SCc3nc4ccccc4[nH]3)nnc2-c2ccncc2)cc1 was read as Measles CPE 10.
`Cn1c2ccccc2c2nn(-c3ccccc3)c(=O)cc21` gave CYP2C19 activ 0.3, CYP2C9 inh 30, CYP2C9 act 0.7, CYP2C19 inhib 71* and Measles CPE 5.
`COc1ccc(C2CC(c3cccc(OC)c3OC)n3nnnc3N2)cc1` (configuration not stated) gave CYP2C19 activ 0, CYP2C9 inh 65*, CYP2C9 act 0.3, CYP2C19 inhib 96* and Measles CPE 4.
For Cc1nn(Cc2ccc(Cl)cc2)c(C)c1NC(=O)c1ccc([N+](=O)[O-])cc1 the results were Measles CPE 13.
`Cc1ccc(SCc2nc(-c3ccncc3)no2)cc1` gave CYP2C19 activ 0, CYP2C9 inh 91*, CYP2C9 act 0.1, CYP2C19 inhib 99* and Measles CPE 17.
For Oc1c(C=NCc2ccncc2)sc2ccccc12 the results were CYP2C19 activ 0.1, CYP2C9 inh 44, CYP2C9 act 0.6, CYP2C19 inhib 92* and Measles CPE 4.
For Cc1c(NC(=O)c2cc(C3CC3)on2)c(=O)n(-c2ccccc2)n1C the results were CYP2C19 activ 1.2, CYP2C9 inh -20, CYP2C9 act 1.2, CYP2C19 inhib -24 and Measles CPE 8.
`CCn1c(N2CCC(Cc3ccccc3)CC2)nc2c1c(=O)[nH]c(=O)n2C` gave CYP2C19 activ 0.2, CYP2C9 inh 54*, CYP2C9 act 0.5, CYP2C19 inhib 77* and Measles CPE 24.
For C=C(C)CN(CC)c1nc(N)c(C#N)c(CC#N)c1C#N the results were CYP2C19 activ 0.9, CYP2C9 inh 29, CYP2C9 act 0.7, CYP2C19 inhib 6 and Measles CPE 8.
For COc1cc(C2=NOC(C(=O)NC3CCCCC3)C2)cc(OC)c1OC (configuration not stated) the results were CYP2C19 activ 1, CYP2C9 inh -12, CYP2C9 act 1.1, CYP2C19 inhib 5 and Measles CPE 3.
`O=C1CC(C(=O)NCc2ccccc2)C2(CCCC2)O1` (configuration not stated) gave CYP2C19 activ 0.6, CYP2C9 inh 6, CYP2C9 act 0.9, CYP2C19 inhib 39 and Measles CPE 3.
`COc1ccccc1/C=C/C1(C(=O)NC2CCCC2)CC(=O)N1c1ccc(F)cc1` (configuration not stated) gave Measles CPE 2.
